Experimental data reported in paper PMC4336329 (PLoS ONE, 2015).
Hit rate of the full screen: of about 310,000 compounds, about 14,000 (4.5%) showed an effect of 50% or more. Effects have a minus sign here. This is one part of a sample in which strong results are shown more often than they occur.

What follows are compounds tested against human ether-à-go-go-related gene (hERG) potassium channel (human, UniProt Q12809) (assay: primary screen, population patch clamp on CHO cells stably expressing hERG; higher = less effect of the substance).
Sequence of human ether-à-go-go-related gene (hERG) potassium channel (Q12809 whole entry, looked up): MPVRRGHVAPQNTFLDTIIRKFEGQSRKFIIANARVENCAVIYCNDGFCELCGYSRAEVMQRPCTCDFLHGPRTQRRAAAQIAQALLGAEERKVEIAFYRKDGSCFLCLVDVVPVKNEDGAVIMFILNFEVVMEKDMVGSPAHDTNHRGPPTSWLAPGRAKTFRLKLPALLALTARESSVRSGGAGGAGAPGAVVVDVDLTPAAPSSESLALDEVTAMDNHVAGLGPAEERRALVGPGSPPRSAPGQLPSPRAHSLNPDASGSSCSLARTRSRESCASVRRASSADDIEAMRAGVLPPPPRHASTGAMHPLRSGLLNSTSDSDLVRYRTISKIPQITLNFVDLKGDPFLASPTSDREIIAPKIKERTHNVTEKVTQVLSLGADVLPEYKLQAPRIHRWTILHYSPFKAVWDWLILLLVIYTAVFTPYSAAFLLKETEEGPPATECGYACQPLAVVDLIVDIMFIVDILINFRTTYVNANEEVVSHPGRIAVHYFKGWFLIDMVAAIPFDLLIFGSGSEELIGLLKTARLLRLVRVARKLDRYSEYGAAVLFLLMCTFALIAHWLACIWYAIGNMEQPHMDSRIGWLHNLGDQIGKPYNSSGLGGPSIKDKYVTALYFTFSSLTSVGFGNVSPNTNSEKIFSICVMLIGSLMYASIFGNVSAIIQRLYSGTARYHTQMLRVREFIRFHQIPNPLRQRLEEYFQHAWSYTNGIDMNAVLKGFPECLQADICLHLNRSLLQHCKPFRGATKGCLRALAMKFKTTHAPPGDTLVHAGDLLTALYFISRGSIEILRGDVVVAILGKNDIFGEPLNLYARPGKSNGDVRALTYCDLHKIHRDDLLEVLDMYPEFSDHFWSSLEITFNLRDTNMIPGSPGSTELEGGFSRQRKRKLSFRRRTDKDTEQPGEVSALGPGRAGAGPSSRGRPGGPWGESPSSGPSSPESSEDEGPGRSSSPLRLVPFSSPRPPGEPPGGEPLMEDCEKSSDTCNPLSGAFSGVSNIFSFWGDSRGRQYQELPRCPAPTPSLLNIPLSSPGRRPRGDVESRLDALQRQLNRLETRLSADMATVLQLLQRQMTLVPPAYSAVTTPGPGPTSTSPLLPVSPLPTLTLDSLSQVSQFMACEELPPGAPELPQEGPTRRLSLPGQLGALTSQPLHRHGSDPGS
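Also: peak tail current of the secondary pulse compared with the same well before compound.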

Row | SMILES | hERG current change (%, negative = inhibition) at 10uM
1 | COc1ccc(NC(=O)c2ccccc2Cl)cc1NC(=O)CN1CCOCC1 | -5.99%
2 | O=C(CN1C(=O)c2ccccc2S1(=O)=O)N1CCN(c2ccc(F)cc2)CC1 | -7.37%
3 | Cn1ccnc1C(O)c1cc(C(C)(C)C)c(O)c(C(C)(C)C)c1 (stereo not drawn) | -37.3%
4 | CN1CCN(Cc2nc3c(c(=O)n(C)c(=O)n3C)n2CCCc2ccccc2)CC1 | -13.4%
5 | O=C(NCCc1ccc(Cl)cc1)C1CCN(S(=O)(=O)c2cccs2)CC1 | -71.2%
6 | O=C(NN=C1CCCC1)c1[nH]c2ccc(Cl)cc2c1-c1ccccc1 | 7.13%
7 | COc1cc2cc(CN(CCc3cccc(C)c3)C(=S)NCCCN3CCOCC3)c(=O)[nH]c2cc1OC | -66.9%
8 | CCc1c(C)nc2c(OC)cccc2c1Cl | -2.25%
9 | Cc1c(C(C)NC(=O)Nc2ccc(F)cc2F)cnn1C (stereo not drawn) | 15.2%
10 | Cc1ccc(S(=O)(=O)N2CCOC2CNC(=O)C(=O)NCc2ccccc2)cc1 (stereo not drawn) | -10.3%
11 | O=C1C(Cl)=C(N2CCOCC2)C(=O)N1c1ccc(Br)cc1 | 14.8%
12 | O=C(Nc1ccc(F)cc1)C1CCN(C(=O)c2ccc(F)cc2)CC1 | -37.4%
13 | Cc1ccc(CNc2nc(C)nc3sc4c(c23)CCC4)cc1 | -4.22%
14 | O=C(CSc1nnc(-c2ccccc2)n1C1CCCCC1)N1CCCC1 | -6.76%
15 | CCN(CC)CCN(Cc1cc2cc3c(cc2[nH]c1=O)OCO3)C(=S)NCc1ccco1 | -55.8%
16 | COc1ccccc1NC(=O)c1sc(Cl)nc1C | 2.93%
17 | CCOC(=O)c1cnc2c(ccc3ccccc32)c1NCCCN(C)C | -47%
18 | CCOc1cc(NC(=S)NCC2CCCO2)c(OCC)cc1NC(=O)C1CC1 (stereo not drawn) | 36.2%
19 | COc1ccc(NC2CCCN(C(=O)c3ccc(C(C)=O)s3)C2)cc1 (stereo not drawn) | 16.1%
20 | COc1ccc(-c2cc(=O)oc3c(C)c(OCC(=O)NCCCn4ccnc4)ccc23)cc1 | -63.8%
21 | CN1CCc2c(sc(NC(=O)c3ccc(S(=O)(=O)N4CCCCCC4)cc3)c2C(N)=O)C1 | 5.51%
22 | CC(=O)c1cccc(NC(=O)c2cc(-c3cccs3)on2)c1 | 27%
23 | CN1/C(=C\C=N\O)C(C)(C)c2ccccc21 | 17.1%

Row | SMILES | hERG current change (%, negative = inhibition) at 10uM
24 | CN1CCc2nc(SCC(=O)Nc3cccc(F)c3)c(C#N)c(-c3cccs3)c2C1 | -62.3%
25 | Cc1c(C(=O)N2CCN(c3ccccc3)CC2)oc2c(Cl)cccc12 | 4.82%
26 | Cc1ccc(N2CCN(CC(O)COC3CCCCC3)CC2)cc1 (stereo not drawn) | -56.1%
27 | Cc1cc(C)n2cc(CSCc3ccccc3)nc2n1 | -36.9%
28 | O=C1CC2(CCN(C(=O)c3cccc(Br)c3)CC2)Oc2ccccc21 | -85.5%
29 | COc1ccc(-n2c(CSc3nc(C)cc(C)n3)nnc2SCC(=O)Nc2nccs2)cc1 | -13.2%
30 | O=C(NNC(=O)C1CCN(Cc2cccc(F)c2)CC1)c1cccc(Cl)c1 | -8.28%
31 | COc1ccc(N2CCN(C(=O)NC3CC(=O)N(c4ccc(OC)cc4)C3)CC2)cc1 (stereo not drawn) | -35.9%
32 | COc1ccc(C(C)NC(=S)NCc2ccc(F)cc2)cc1OC (stereo not drawn) | -5.63%
33 | CC(C)(O)C#Cc1ccc(C(=O)N2CCN(c3ccc(Cl)cc3)CC2)cc1 | -9.19%
34 | O=C(Cc1ccccc1)Nc1ccc(N2CCOCC2)cc1N1CCOCC1 | -0.646%
35 | Cc1ccc(S(=O)(=O)NCCNC(=O)c2ccc(C)nc2)cc1 | -72%
36 | CCCCNC(=O)C(CC)(ONc1ccccc1C(F)(F)F)c1ccccc1 (stereo not drawn) | 6.19%
37 | CC(C)CNS(=O)(=O)c1ccc(OCC(=O)NCc2ccco2)cc1 | -11.6%
38 | Cc1ccc(C(C(=O)NCc2ccc(F)cc2)N(C(=O)c2csnn2)C2CC2)cc1 (stereo not drawn) | -19.3%
39 | Cc1c(Cl)c([N+](=O)[O-])nn1CCCC(=O)Nc1ccc(Cl)cc1Cl | -45.1%
40 | CC1CCCN(CCOCCOc2ccc(Cl)cc2Br)C1.O=C(O)C(=O)O (stereo not drawn) | -61.1%
41 | O=C(Nc1nnc(-c2ccc(Br)cc2)o1)C1=COCCO1 | 3.07%
42 | CCCCC(=O)Nc1cc(Cl)ccc1C(=O)O | 27.6%
43 | Cc1ccc(-c2nc3c(=O)n(C)c4ccccc4c3o2)cc1 | 22.3%
44 | Cc1cc(N2CCN(S(=O)(=O)Cc3ccccc3)CC2)n2ncnc2n1 | -46.1%
45 | CNC(=O)c1ccsc1NC(=O)c1ccc(Cl)s1 | -0.512%
46 | O=C(Nc1ccc(-c2csnn2)cc1)C(Cl)(Cl)Cl | 17.5%

Row | SMILES | hERG current change (%, negative = inhibition) at 10uM
47 | CN1CCN(C(=O)/C(C#N)=C/c2ccc(F)cc2)CC1.Cl | 6.63%
48 | O=C(C1CCN(c2ncnc3c2nc2n3CCCCC2)CC1)N1CCN(c2ccccc2F)CC1 | -33.1%
49 | O=C1C2CCCN2C(=O)N1CCCCN1CCN(c2cccc(Cl)c2)CC1 (stereo not drawn) | -65.6%
50 | COc1ccc(N=CC2=C(O)c3ccccc3C2=O)cc1 | 11.1%
51 | COc1ccc(NC(=O)Nc2cccc(Cl)c2Cl)c(OC)n1 | 3.16%
52 | CCOC(=O)c1ccc(S(=O)(=O)N2CCN(CC(O)COc3ccc(C#N)cc3)CC2)cc1.O=C(O)C(=O)O (stereo not drawn) | -63.2%
53 | CC(=O)NN1C(=O)c2ccccc2NC1c1ccco1 (stereo not drawn) | 15.7%
54 | COc1ccc(N(C(=O)c2ccco2)S(=O)(=O)c2ccccc2)cc1 | -44.3%
55 | CC(C)Cn1c(N)c(C(=O)COC(=O)Cc2cccc(C(F)(F)F)c2)c(=O)n(C)c1=O | -54.5%
56 | COc1ccc(Cl)cc1NC(=O)CN(C(=O)c1ccco1)C1CCCCC1 | -2.36%
57 | Brc1cccc(CNCCc2ccc3c(c2)OCO3)c1.O=C(O)C(=O)O | -24.9%
58 | CCN=C1SC(C(N)=O)CC(=O)N1CC (stereo not drawn) | 12.9%
59 | COc1cccc(CNC(=O)CCC2CCCN(C(=O)C3CCOCC3)C2)c1 (stereo not drawn) | 1.51%
60 | CN1CCC(N2CCN(c3cccc(C(F)(F)F)c3)CC2)CC1 | -12.8%
61 | COc1ccc2[nH]c3c(=O)n(CCN4CCOCC4)cnc3c2c1 | -2.38%
62 | O=c1oc2ccc(Cl)cc2cc1-c1ccccc1 | 22.4%
63 | CCn1cc(CN2CCC(n3nccc3NC(=O)Cc3ccccc3)CC2)cn1 | 7.27%
64 | CCN1CCc2c(sc(N)c2C#N)C1 | 5.55%
65 | Cc1cc(C(=O)C(C)OC(=O)C2=NNC(=O)CC2)c(C)n1-c1ccc(OC(F)F)cc1 (stereo not drawn) | -73.3%
66 | CCOC(=O)c1sc(=NC(=O)COc2ccc(Cl)cc2)n(C)c1C | 3.44%
67 | COCCCn1c(=N)c(C(=O)NCC2CCCO2)cc2c(=O)n3ccccc3nc21 (stereo not drawn) | -64.3%
68 | O=C(c1ccncc1)N1CCN(S(=O)(=O)c2ccccc2Br)CC1 | 4.86%
69 | COc1cc2ccccc2cc1C(=O)N1CCCC(C(F)(F)F)C1 (stereo not drawn) | -14.3%

Row | SMILES | hERG current change (%, negative = inhibition) at 10uM
70 | O=C(c1cccc(NS(=O)(=O)c2cccc([N+](=O)[O-])c2)c1)N1CCOCC1 | 24.3%
71 | CCCOc1cccc(NC(=O)OC2CCN(C)CC2)c1.O=C(O)/C=C/C(=O)O | -15.7%
72 | Cc1[nH]nc(SCC(=O)N2CCCCCC2)c1[N+](=O)[O-] | 3.4%
73 | COc1ccccc1NC(=O)CN1CCN(CC(=O)Nc2ccc(S(N)(=O)=O)cc2)CC1 | -27.8%
74 | CC1(COS(N)(=O)=O)CCCCC1 | 1.76%
75 | CCOC(=O)N1CCC(NC(=O)c2cc(COc3ccc(F)cc3Cl)on2)CC1 | -0.672%
76 | Cc1cc(N2CCN(C)CC2)nc2ccc(NC(=S)N3CCCCCC3)cc12 | -67.2%
77 | OCCC1CN(Cc2cccn2-c2cccnc2)CCN1Cc1ccc(F)cc1 (stereo not drawn) | -56.9%
78 | COc1cc(NC(=O)NNC(=O)c2cc3occc3n2C)cc(OC)c1OC | 26.1%
79 | COc1cc2cc(CCOC(=O)c3ccc(C#N)cc3)oc(=O)c2cc1OC | -37.9%
80 | C=CCc1ccccc1OCC(O)CN1CCN(c2ccc(C)cc2)CC1 (stereo not drawn) | -44.7%
81 | CCCC(=O)N1CCN(c2nc3ccc(Br)cc3s2)CC1 | -71%
82 | O=C1CC(=Nc2ccccc2)NN1c1ccccc1 | 23.1%
83 | Cc1ccc(-c2nnc(N3CCC(C)CC3)c3ccccc23)cc1 | 3.1%
84 | C=CCn1cccc(C(=O)Nc2cc(OC)ccc2OC)c1=O | 1.46%
85 | COc1cc(Nc2c3ccccc3nc3ccccc23)cc(OC)c1OC | -63.9%
86 | Cc1cccc(NC(=S)N(CCN(C)C)Cc2cc3cc(C)ccc3[nH]c2=O)c1 | -16.5%
87 | C=CCNC(=O)c1ccccc1NS(=O)(=O)c1ccc(SC)cc1 | -6.5%
88 | CCC(=O)c1ccc(N2CCN(C(=O)c3ccccc3Br)CC2)c(F)c1 | -26.8%
89 | Cc1ccc(C(=O)C[n+]2cc(-c3ccc(C)cc3)n3c2CCCCC3)cc1.[Br-] | -53.1%
90 | COC(=O)c1scc(C)c1-n1ccc(C(=O)C(=O)N(C)C)c1 | 5.31%
